ChEMBL document CHEMBL1157539, “Thousands of chemical starting points for antimalarial lead identification” (Nature, 2010)

What was measured:
Format in all cases: functional
[1] = tested on: Plasmodium falciparum; test: GSK_TCMDC: Inhibition of Plasmodium falciparum 3D7 in whole red blood cells, using parasite LDH activity as an index of growth. Test compounds present at 2uM
[2] = tested on: Plasmodium falciparum; test: GSK_TCMDC: Inhibition of Plasmodium falciparum Dd2 in whole red blood cells, using parasite LDH activity as an index of growth. Test compounds present at 2uM
[3] = tested on: HepG2; test: GSK_TCMDC: Percent inhibition of human HepG2 cell line. Test compounds present at 10uM.

Compound	Inhibition [1]	Inhibition [2]	Inhibition [3]
COc1ccc(CN(C)C(=O)CCNS(=O)(=O)c2ccc3c(c2)OCCCO3)cc1F	96%	94%	9%
CC(C(=O)Nc1ccc(Br)cc1Br)N1CCN(C(=O)c2ccco2)CC1 (stereo unspecified)	91%	84%	3%
O=C(Nc1cc(C(F)(F)F)cc(C(F)(F)F)c1)c1cc(C(F)(F)F)cc(C(F)(F)F)c1	100%	86%	21%
O=[N+]([O-])c1ccc(Nc2nc(N/N=C/c3cccc(O)c3)nc(N3CCCC3)n2)cc1	88%	9%	0%
Cc1cccc(CNc2nc(C)cc(N[C@@H](Cc3ccccc3)C(=O)NCCc3ccccc3)n2)c1.O=C(O)C(F)(F)F	99%	85%	24%
Cc1occc1C(=O)Nc1nc(-c2ccccn2)nc2ccsc12	98%	98%	68%
CCc1c(CCNCCCCCCNCCc2ccc([N+](=O)[O-])cc2)ccc(OC)c1OC.Cl	100%	2%	35%
Cc1ccc(C(=O)Nc2ccc(F)c(F)c2F)cc1S(=O)(=O)N1CCCCC1	92%	69%	3%
CN(C)CCN1CCN(Cc2ccc(-c3cccc(-c4nc5ccccc5[nH]4)c3)cc2)CC1.O=C(O)C(F)(F)F	100%	100%	25%
Cc1cc(C(=O)CN2C(=O)NC(C)(c3ccc4ccccc4c3)C2=O)c(C)n1Cc1ccco1 (stereo unspecified)	97%	71%	12%
O=C(Cn1cc(C(F)(F)F)cc(Cl)c1=O)N1CCN(S(=O)(=O)c2ccc(Cl)cc2)CC1	99%	69%	14%
COc1ccc2ncc(F)c(CCN3CC(O)C(CNCc4ccc5c(c4)OCCO5)C3)c2n1.Cl (stereo unspecified)	94%	35%	18%
COc1ccccc1C1CCN(C2CCC(NC(=O)c3cc4ccccc4[nH]3)CC2)CC1 (stereo unspecified)	88%	7%	49%
CCc1c[nH]c2c(N3CCCS3(=O)=O)cc(C(=O)N[C@@H](Cc3ccccc3)[C@H](O)CNC3CCCCC3)cc12.O=CO	99%	89%	6%
N#Cc1cccc(C(=O)Nc2cccc(-c3cccc(CN4CCNCC4)c3)c2)c1.O=C(O)C(F)(F)F	89%	10%	37%
O=C(O)C(F)(F)F.c1ccc2[nH]c(-c3ccc(-c4ccc(CNCCc5ccncc5)cc4)s3)nc2c1	100%	98%	28%
CC1(C)CCCN(c2ncc(-c3cccc(CNCc4ccccc4O)c3)cn2)C1	96%	82%	35%
CCOc1cc(C(=O)NCC2CCN(CC3CCCCC3)CC2)ccc1-c1nc2cc(Cl)ccc2[nH]1	98%	59%	14%
Cc1cc(C(=O)Nc2ccc(OCc3ccccc3)cc2)on1	87%	89%	1%
Cc1cccc2nc(-c3ccc(-c4ccc(CNCC(C)C)cc4)cc3)[nH]c12.O=C(O)C(F)(F)F	100%	90%	14%
CC(=O)Nc1ccc(C(=O)Nc2cccc(-c3ccc(-c4nc5ccccc5[nH]4)s3)c2)cn1	100%	91%	9%
Nc1ccc(-c2nc3cc(-c4ccc5[nH]c(-c6ccc(N)cc6)nc5c4)ccc3[nH]2)cc1	100%	96%	45%
COc1ccc2nccc(N3CCC(O)(CCNCc4ccc5c(n4)NC(=O)CO5)CC3)c2n1.Cl	100%	24%	18%
COc1cc(OC)c2c(c1Cl)O[C@]1(C2=O)C(=O)C(Cc2ccccc2)(Cc2ccccc2)C(=O)C[C@H]1C	90%	45%	0%
Cc1cc(-c2cc(-c3ccc(OCCN(C)C)cc3)[nH]c2-c2ccc3c(c2)CCC3=NO)ccn1	100%	92%	0%
COc1ccc(NS(=O)(=O)c2cccc(C(=O)Nc3ccc(C(F)(F)F)cc3)c2)cc1N1CCN(CC(C)C)CC1.O=C(O)C(F)(F)F	94%	4%	5%
COc1ccc(Nc2nc(N/N=C/c3ccc(-c4ccc([N+](=O)[O-])cc4)o3)nc(Nc3ccccc3)n2)cc1	100%	17%	0%
